# HPGD inh = blocks human HPGD enzyme activity; 150,000 compounds, 4.3% hits; purified HPGD, NADH fluorescence kinetic, PGE2 substrate; P15428; AID 894; Potency, µM, for the others: top-dose activity change, negative = inhibition, usual class: inhibitors; active means well fitted inhibition curve with a large enough effect, not every such curve was filed as active; inconclusive means small, poorly fitted or top-dose-only effect, or another doubt; inactive means no such curve, though single readings can be large or run the other way; further: potency means the concentration at half of the fitted maximal effect
# Target sequence (P15428 whole entry, looked up): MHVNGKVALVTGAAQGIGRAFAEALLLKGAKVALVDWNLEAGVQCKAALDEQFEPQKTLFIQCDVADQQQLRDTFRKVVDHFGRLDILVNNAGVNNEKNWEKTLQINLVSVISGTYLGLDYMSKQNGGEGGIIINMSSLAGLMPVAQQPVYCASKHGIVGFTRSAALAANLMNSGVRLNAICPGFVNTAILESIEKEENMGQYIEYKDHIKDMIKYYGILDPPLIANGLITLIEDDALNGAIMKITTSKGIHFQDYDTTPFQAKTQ
#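 20 nM HPGD preincubated 15 min at room temperature with compound in 50 mM Tris-HCl pH 8, 0.01% Tween 20. Started with 1 mM NAD+ and 30 uM prostaglandin E2; NADH fluorescence (360/450 nm) read 5 times over 30-s intervals, last minus first.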
# IMPase Li cell = cell-permeable IMPase inhibitors with lithium potentiation | Potency, µM (highest dose often 59.4 µM), without a hit: at the highest dose activity, negative = IMPase inhibition, actives largely listed as inhibitors | 210,000 compounds, 0.35% hits | CHO-M1 cells, IP1 TR-FRET (IP-One), carbachol + lithium | AID 1457;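 further: IP1 builds up when IMPase is blocked and the TR-FRET signal falls; potency means the concentration at half of the fitted maximal effect; plate controls were basal vehicle for no effect and high inhibitor control for full effect; nearly all actives have a fitted effect of over 50% in size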
#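 Lithium-sensitised IP1 accumulation assay; M1-expressing CHO cells treated 30 min at 37C with compound. Competitive antibody detection by time-resolved FRET followed a 10 min room-temperature lysis step.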
# NPSR antag = neuropeptide S receptor (human) antagonism, cAMP. Q6W5P4. CHO-NPSR cells, cAMP TR-FRET, antagonist mode. Potency, µM (top dose mostly 38.3 µM), for the others: at the highest dose activity change, negative = inhibition, hits mostly inhibitors. 220,000 compounds, 1% hits. AID 1461; further: potency means the concentration at half of the fitted maximal effect; nearly all actives have a fitted effect of over 50% in size
# Target sequence (Q6W5P4 whole entry, looked up): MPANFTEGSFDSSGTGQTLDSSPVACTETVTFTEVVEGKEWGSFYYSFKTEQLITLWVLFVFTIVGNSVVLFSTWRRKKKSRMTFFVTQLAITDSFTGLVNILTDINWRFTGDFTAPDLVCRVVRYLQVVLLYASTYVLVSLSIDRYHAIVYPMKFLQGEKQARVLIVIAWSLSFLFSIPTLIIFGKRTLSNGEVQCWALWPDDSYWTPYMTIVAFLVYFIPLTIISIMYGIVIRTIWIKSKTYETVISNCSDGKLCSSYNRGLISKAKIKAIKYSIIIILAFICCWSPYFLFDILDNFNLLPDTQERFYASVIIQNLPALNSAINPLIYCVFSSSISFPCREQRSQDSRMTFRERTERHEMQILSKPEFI
# IMPase inh = membrane-permeable compound that blocks inositol monophosphatase | P97697 | CHO-M1 cells, IP1 accumulation, HTRF TR-FRET ratio | inhibition (IP1 accumulation), % at 46.1 µM | 120,000 tested, under 10 active; active means well fitted curve in the direction sought with a large enough effect in the signal ratio, not every such curve was filed as active; inconclusive means small, poorly fitted or top-dose-only effect, or a change in a side signal; inactive means no such curve, though single readings can be large or run the other way; the % refers to the signal ratio;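 further: cells stimulated with carbachol in lithium chloride buffer; plate controls were DMSO basal wells for no effect and reference inhibitor wells for full effect; higher means more IMPase inhibition seen as more IP1 and lower FRET ratio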
#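 Carbachol-driven Gq signalling in CHO-M1 cells (2000/well) generates IP1. Compounds that block IMPase raise IP1 and so reduce the FRET signal from Eu-anti-IP1 and d2-IP1 after a 10 min room-temperature lysis.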
# ALOX12 inhib = 12-hLO (ALOX12) enzyme inhibition; AID 1452; Potency, µM (series often up to 57.1 µM), for inactives: at the highest dose activity change, negative = inhibition, hits mostly inhibitors; P18054; purified 12-hLO, xylenol orange hydroperoxide absorbance; 150,000 compounds, 0.12% hits; further: potency means the concentration at half of the fitted maximal effect; nearly all actives have a fitted effect of over 55% in size
#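 Lipoxygenase turnover measured by absorbance at 573 and 405 nm after Fe-XO development. Human 12hLO 150 nM, arachidonate 40 uM, pH 7.0 Hepes buffer with detergent; 15 min compound preincubation, 30 min reaction.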
# ALDH1A1 block = inhibitors of human aldehyde dehydrogenase 1A1. Purified ALDH1A1, NADH fluorescence, propionaldehyde substrate. Potency, µM (doses to about 75.3 µM), inactives show top-dose activity, negative = inhibition, hits mostly inhibitors. 220,000 compounds, 7.3% hits. AID 1030; active means well fitted inhibition curve with a large enough effect, not every such curve was filed as active; inconclusive means small, poorly fitted or top-dose-only effect, or another doubt; inactive means no such curve, though single readings can be large or run the other way;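 further: potency means the concentration at half of the fitted maximal effect; plate controls were no enzyme wells and a reference inhibitor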
# Active calls of the source: *; u = inconclusive; x = no result shown; [ ] = remark or other dose. A selection: hits, their analogues and other compounds. The true share with any hit is near 8.9%. Unless noted, the call rests on the fitted dose curve; in most records, active means well fitted curve in the direction sought with a large enough effect; inconclusive means small, poorly fitted or top-dose-only effect, or another doubt; inactive means no such curve, though single readings can be large; an effect the other way counts as inactive or inconclusive. Unless noted, on the % scale 0 is the no-effect control and ±100 the full control effect.
SMILES,HPGD inh,IMPase Li cell,NPSR antag,IMPase inh,ALOX12 inhib,ALDH1A1 block
CCN(CC)C(=O)C1CCC(CNS(=O)(=O)c2cccc3cccnc23)CC1 (stereo not drawn),7.94µM*,1.0%,1.4%,-2.9,3.0%,u
Cn1c(-c2ccccc2)cc(=O)c2ccccc21,25.1µM*,-5.7%[38.3 µM],2.6%[46.1 µM],1.1,2.7%,0.2%
C=CCn1c(O)c(N=NC(=O)CNC(=O)/C=C/c2ccco2)c2ccccc21,-16.7%,17.7%[38.3 µM],-13.3%[46.1 µM],4.7,-4.5%,10µM*
COc1cc(C(=O)NNC(=S)Nc2ccc(S(N)(=O)=O)cc2)cc(OC)c1OC,x,12.7%,17.1%,x,x,10µM*
CCN(CC)CCCNC(=O)CC1Sc2ccccc2NC1=O (stereo not drawn),-2.2%,3.8%[38.3 µM],0.3%[46.1 µM],4.9,-3.1%,0.4%
Cc1ccc(S(=O)(=O)N(C)c2ccc(C(=O)N3CCc4ccccc4C3)cc2)cc1,x,13.7%,-12.5%,x,x,0.6%
CC(=O)NCc1ccc(C(=O)CCl)cc1,x,9.5%,-14.8%,x,x,0.355µM*
CCCCC(c1nnnn1CS(=O)(=O)c1ccc(C)cc1)N1CCN(C)CC1 (stereo not drawn),x,5.5%,3.0%,x,x,-1.1%
O=c1c2ccccc2nc(-c2ccccc2)n1Cc1ccco1,-18.1%,0.1%[38.3 µM],-4.1%[46.1 µM],-0.2,5.1%,u
Cc1ccc(/C=C/C(=O)NCc2ccncc2)cc1,x,x,-2.0%[46.1 µM],2.9,0.1%,5.8%
Cc1ccc(C(=O)NNC(=S)NC(=O)COc2ccccc2)cc1,-14.8%,30.4%[38.3 µM],-15.2%[46.1 µM],1.8,-9.8%,17.8µM*
COc1ccc2[nH]c(=O)c(CN(C)C(=O)C3CCCCC3)cc2c1,u,28.2µM*,10.6%[46.1 µM],-6.0,4.0%,u
O=c1oc2c3c4c(cc2s1)CCCN4CCC3,22.4µM*,20.0%[38.3 µM],-13.1%[46.1 µM],8.3,-11.2%,25.1µM*
COc1ccc(C(=O)Nc2ccc(C)cn2)c(OC)c1,-4.4%,4.2%[38.3 µM],-11.3%[46.1 µM],-1.7,-0.4%,-7.8%
COc1ccc(-n2cc(CN(C)C(C)c3ccncn3)c(-c3cccc(F)c3)n2)cc1 (stereo not drawn),x,16.0%,31.9%,x,x,25.1µM*
COc1ccc2c(c1)CC/C(=C/c1ccco1)C2=O,u,2.6%,-1.6%,x,-0.3%,u
O=c1c2[nH]c3ccc(Br)cc3c2ncn1CCCn1ccnc1,u,5.62µM*,-3.7%[46.1 µM],-5.8,3.5%,u
O=C(C#Cc1cccc([N+](=O)[O-])c1)c1ccccc1,-15.9%,44.1%[38.3 µM],3.16µM*,-5.0,-24.6%,3.55µM*
COc1ccccc1C(=O)Oc1ccccc1C(=O)Nc1ccccc1,x,-0.5%,-11.9%,x,x,9.1%
COc1ccc(-n2c(C)cc(-c3csc(NC(=O)c4ccc(S(=O)(=O)N(C)C)cc4)n3)c2C)cc1,-4.1%,-5.0%,u,x,-2.3%,2.24µM*
CN(C)c1ccc(/C=N/NC(=O)c2sccc2-n2cccc2)cc1,x,-4.6%,-27.0%,x,x,20µM*
CC1(C)CC(=O)CC(=NCC(=O)O)C1,-1.5%,11.7%[38.3 µM],5.3%[46.1 µM],5.2,-0.9%,u
CCOC(=O)C1CCCN(C(=O)c2ccc3c(c2)OCO3)C1 (stereo not drawn),10µM*,5.2%,-1.6%[46.1 µM],13.7,1.2%,u
O=C(c1ccco1)N1CCN(C2CC(=O)N(c3ccc4c(c3)OCO4)C2=O)CC1 (stereo not drawn),0.7%,0.1%[38.3 µM],-15.0%[46.1 µM],-6.9,-4.0%,u
COc1ccc(Nc2oc(COc3ccc(C)cc3)nc2C#N)cc1,25.1µM*,19.8%,-20.9%[46.1 µM],7.0,-23.3%,u
SMILES,HPGD inh,IMPase Li cell,NPSR antag,IMPase inh,ALOX12 inhib,ALDH1A1 block
Oc1ccc(-c2csc(-c3ccccc3)n2)cc1O,28.2µM*,5.4%[38.3 µM],-4.9%[46.1 µM],8.4,12.6µM*,u
O=C(C1=C[C@H](C2CCCCC2)C[C@H](OCCCCO)O1)N1CCN(Cc2ccccc2)CC1,x,3.3%,54.1%,x,x,14.1µM*
CN1C(=O)C(O)(CC(=O)c2ccncc2)c2ccccc21 (stereo not drawn),1.6%,37.1%[38.3 µM],7.7%[46.1 µM],-2.5,0.0%,u
Cc1cccc(N/C(=N\S(=O)(=O)c2ccccc2)C(F)(F)F)c1,-8.8%,7.2%[38.3 µM],-13.8%[46.1 µM],-1.8,5.9%,-1.6%
Cc1ccc(N(CCC#N)C(=O)CCl)cc1C,-3.7%,2.5%,-6.2%,-5.1,4.3%,0.355µM*
FC(F)(F)c1nnc(-c2ccccc2)nc1Oc1ccc(Cl)cc1Cl,-3.6%,8.3%[38.3 µM],5.9%[46.1 µM],4.8,-3.1%,2.2%
CCc1ccc(OCC(=O)Nc2ccc(-c3nc4ccccc4o3)c(O)c2)cc1,u,5.62µM*,-5.7%[46.1 µM],1.3,-2.6%,u
Cc1cc(CC(C)C)n(-c2nc3ccccc3c(=O)n2OCc2ccccc2)n1,-10.6%,4.9%[38.3 µM],u,-0.8,0.6%,5.3%
Cc1cc2ncn(/N=C/c3ccc(-c4ccccc4)o3)c2cc1C,u,4.5%[38.3 µM],u,1.9,-8.6%,-9.0%
COc1ccc(CNC(=O)[C@H](C)NC(=O)C2CCN(S(=O)(=O)c3ccc(C)cc3)CC2)cc1,-9.7%,13.1%[38.3 µM],-2.2%[46.1 µM],-4.6,-0.9%,u
CC(=O)/C(N=Nc1c(C)n(C)n(-c2ccccc2)c1=O)=C(\C)O,x,-1.4%,-9.8%,x,x,3.8%
CC(=O)N1CCCc2cc(S(=O)(=O)Nc3ccc(C)cc3C)ccc21,-6.9%,-6.2%,14.6%,x,-1.1%,u
CC(C)CC(c1nnnn1Cc1ccccc1)N1CCN(C(=O)c2ccco2)CC1 (stereo not drawn),-0.1%,44.8%[38.3 µM],u,-4.4,-3.5%,25.1µM*
CCOc1ccc(S(=O)(=O)N2CCCCC2)c2ccccc12,-29.4%,5.6%[38.3 µM],-17.1%[46.1 µM],-1.4,-10.7%,31.6µM*
CC(C)COC(=O)C(C)Nc1n[nH]c(=S)[nH]c1=O (stereo not drawn),x,12.1%,3.0%,x,x,3.3%
COc1ccc(N2CCN(C(=O)CSc3nnc(-c4cc5ccccc5cc4O)n3C)CC2)cc1,-16.1%,3.5%[38.3 µM],-22.8%[46.1 µM],10.8,-4.2%,-6.7%
CCC(C(=O)OC)n1cnc2c(nnn2-c2cccc(Cl)c2)c1=O (stereo not drawn),20µM*,17.0%[38.3 µM],-17.9%[46.1 µM],2.0,1.2%,-7.2%
N#CC1=C2SCC(O)(c3ccccc3)N2C(=O)CC1c1cccs1 (stereo not drawn),x,x,-9.2%[46.1 µM],u,-18.6%,0.0355µM*
C=CCOc1c(Cl)cc(CNc2ccc(N(C)C)cc2)cc1OC,u,154.4%[38.3 µM],5.01µM*,34.3,u,2µM*
Cc1ccc(CO)cc1,-16.0%,-1.0%,x,x,-1.2%,-0.7%
Nc1ccccc1S(=O)(=O)O,-3.1%,-13.4%,x,x,-5.5%,-5.5%
C/C(=N\NC(=O)Nc1ccccc1)c1ccccc1,x,x,7.7%[46.1 µM],-4.5,2.9%,6.1%
